nsP2pro inh: inhibitors of chikungunya virus nsP2 protease | FRET peptide cleavage, nsP2pro, fluorescence 1 h | Potency, µM (top dose mostly 24.9 µM), actives largely listed as inhibitors | hit rate 1.1% among 31,000; note: nearly all actives have a fitted effect of over 60% in size
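Enzyme 150 nM, substrate 2.5 uM (both final); Tris-HCl 10 mM pH 8.0 + 0.01% Tween 20; cpd up to 25 uM, 7 pts; 15 min preinc., 1 h RT; fluorescence ex 525/em 598.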
CHIKV nsP2 cell: inhibits CHIKV nsP2 protease in cells | Potency, µM (titrated, usually from 51.1 µM), hits mostly inhibitors | cell-based CHIKV nsP2 protease reporter assay | hit rate 10% among 450 | shares compounds with nsP2pro inh; note: nearly all actives have a fitted effect of over 70% in size
NSP2 full ctr: full-length CHIKV NSP2 protease inhibition, selectivity; hit rate 39% among 410; Potency, µM (doses to about 50.7 µM), usual class: inhibitors; Full-length CHIKV NSP2 protease enzymatic counterscreen; shares compounds with nsP2pro inh; note: nearly all actives have a fitted effect of over 65% in size
Furin counter: inhibits human furin in a CHIKV nsP2 protease selectivity counterscreen. shares compounds with nsP2pro inh. Recombinant human furin enzymatic counterscreen, fluorogenic substrate. Potency, µM (doses to about 50.6 µM), most hits filed as inhibitors. hit rate 6% among 410. AID 1964102
Target sequence (P09958 whole entry, looked up): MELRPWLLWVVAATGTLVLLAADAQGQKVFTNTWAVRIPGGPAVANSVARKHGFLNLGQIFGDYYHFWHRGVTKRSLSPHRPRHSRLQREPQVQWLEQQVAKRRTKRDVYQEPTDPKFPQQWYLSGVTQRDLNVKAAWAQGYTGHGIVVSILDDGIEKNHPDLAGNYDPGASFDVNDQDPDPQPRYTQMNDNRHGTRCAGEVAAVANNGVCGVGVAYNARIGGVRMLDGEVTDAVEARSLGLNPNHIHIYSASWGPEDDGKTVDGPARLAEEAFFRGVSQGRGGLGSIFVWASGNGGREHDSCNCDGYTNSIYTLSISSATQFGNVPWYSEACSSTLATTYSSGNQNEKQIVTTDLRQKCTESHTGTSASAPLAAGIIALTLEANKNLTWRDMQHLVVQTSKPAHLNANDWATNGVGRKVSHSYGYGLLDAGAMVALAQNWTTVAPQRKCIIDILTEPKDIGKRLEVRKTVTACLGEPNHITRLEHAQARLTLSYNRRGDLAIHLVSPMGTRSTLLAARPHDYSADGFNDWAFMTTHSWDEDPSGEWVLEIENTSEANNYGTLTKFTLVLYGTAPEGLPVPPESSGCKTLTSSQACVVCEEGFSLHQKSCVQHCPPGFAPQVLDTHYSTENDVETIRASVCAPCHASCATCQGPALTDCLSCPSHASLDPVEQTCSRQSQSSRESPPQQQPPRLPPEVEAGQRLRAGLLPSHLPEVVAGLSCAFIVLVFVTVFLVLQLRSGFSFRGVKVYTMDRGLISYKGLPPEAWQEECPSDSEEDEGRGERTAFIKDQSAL
NS23 peptide cs: selectivity test for CHIKV nsP2 protease inhibitors: endogenous NS2/3 peptide | hit rate 34% among 410 | shares compounds with nsP2pro inh | Purified CHIKV nsP2 protease, endogenous NS2/3 peptide cleavage | Potency, µM (doses to about 51 µM), actives largely listed as inhibitors; note: nearly all actives have a fitted effect of over 55% in size
Papain counter: inhibits papain in a CHIKV nsP2 protease selectivity counterscreen; hit rate 5% among 410; purified papain protease activity, enzymatic inhibition; shares compounds with nsP2pro inh; AID 1964104; Potency, µM (titrated, usually from 51 µM), actives largely listed as inhibitors
nsP2pro conf qHTS: CHIKV nsP2 protease inhibition, confirmatory qHTS; shares compounds with nsP2pro inh; CHIKV nsP2 protease enzymatic activity, qHTS; Potency, µM (top dose mostly 25.5 µM), most hits filed as inhibitors; hit rate 43% among 410; note: nearly all actives have a fitted effect of over 75% in size
HCV NS3 counter: selectivity counter-screen for CHIKV nsP2 protease inhibitors: HCV NS3/4A. shares compounds with nsP2pro inh. HCV NS3/4A protease biochemical counterscreen. Potency, µM (top dose mostly 50.9 µM), most hits filed as inhibitors. hit rate 20% among 410. AID 1964106; note: nearly all actives have a fitted effect of over 55% in size
Numbers stand for hits; n = inactive; u = inconclusive; ! = not confirmed by another sample. The sample as a whole holds a higher share of hits than the screen did. Calls come from the whole dose curve.

SMILES	nsP2pro inh	others
N#CN1CCC[C@@H](n2nc(-c3ccc(Oc4ccc(F)cc4F)cc3)c(C(N)=O)c2N)C1	u	CHIKV nsP2 cell=n;NSP2 full ctr=18µM;Furin counter=n;NS23 peptide cs=u;Papain counter=u;nsP2pro conf qHTS=7.1µM;HCV NS3 counter=n
Cc1ccc(CNC(=O)c2nc(SCc3ccc(C)cc3)ncc2Cl)cc1	n
COc1cccc2sc(N(Cc3cccnc3)C(=O)C3COc4ccccc4O3)nc12 (centres undefined)	n
COC(=O)c1c(NC(=O)CCCOc2cccc(C)c2)sc2c1C(C(=O)OC)CC2 (centres undefined)	1.9µM	CHIKV nsP2 cell=14.6µM!;NSP2 full ctr=18.3µM;Furin counter=n;NS23 peptide cs=5.17µM;Papain counter=n;nsP2pro conf qHTS=2.52µM;HCV NS3 counter=n
N#Cc1cc(C2=Nc3ccc(Br)cc3NC(=O)C2)ccn1	n
C=C1CC23CC1CCC2C12OC(=O)C(C)(C(O)C(O)C1O)C2C3C(=O)O (centres undefined)	u	CHIKV nsP2 cell=n;NSP2 full ctr=u;Furin counter=n;NS23 peptide cs=n;Papain counter=n;nsP2pro conf qHTS=u;HCV NS3 counter=n
CCOC(=O)c1ccc(O)c2ncc(N3CCC(C(=N)N)CC3)cc12	n
Cc1c(-c2ccnn2C)cc(C(=O)NCc2ccc(S(C)(=O)=O)cn2)c(=O)n1-c1cccc(C(F)(F)F)c1	n
CS(=O)(=O)c1ccc(CC(=O)N[C@H](c2ccccn2)C2CC(O)C2)cc1 (some centres undefined)	n
CC(=O)Nc1ccc(NC(=O)CCC(=O)c2ccc(C)cc2)cc1	n
O=C1c2c(O)ccc(O)c2C(=O)c2c(NCCNCCO)ccc(NCCNCCO)c21	n
CCOC(=O)[C@H]1O[C@@H]1C(=O)N[C@@H](CC(C)C)C(=O)NCCC(C)C	8.8µM	CHIKV nsP2 cell=n;NSP2 full ctr=16µM;Furin counter=n;NS23 peptide cs=u;Papain counter=1.2µM;nsP2pro conf qHTS=8µM;HCV NS3 counter=n
COc1ccccc1C(=O)N1Cc2c(C(=O)NC3CC3)nn(C)c2C1	n
CC1(C)CC(=O)N(CCCCN2CCN(c3ncccn3)CC2)C(=O)C1	n
O=C(N1CCOCC1)N1CCN(c2ccc(Cl)cc2)CC1	n
COC(=O)c1c(NC(=O)CCCOc2ccc(C)cc2)sc2c1C(C(=O)OC)CC2 (centres undefined)	2.13µM	CHIKV nsP2 cell=18.3µM;NSP2 full ctr=u;Furin counter=n;NS23 peptide cs=11.6µM;Papain counter=n;nsP2pro conf qHTS=7.11µM;HCV NS3 counter=n
Cc1cc(N[S+](=O)([O-])c2cc3c(cc2Cl)NC(=O)CO3)ccc1Br	n
O=C(Nc1nc(-c2ccccc2)cs1)c1ccncc1NS(=O)(=O)c1ccc(N2CCCC2=O)cc1	n
CCOC(=O)N1CCN(C(=O)Cn2sc3nc(C)cc(C)c3c2=O)CC1	3.94µM	CHIKV nsP2 cell=n;NSP2 full ctr=u;Furin counter=n;NS23 peptide cs=20.6µM;Papain counter=n;nsP2pro conf qHTS=4µM;HCV NS3 counter=n
Cc1n[nH]c(C)c1CNc1cc(C2CC(O)C2)ncn1 (centres undefined)	n
c1nc(NCCc2cnc[nH]2)c2cc(-c3ccoc3)ccc2n1	n
O=C(Nc1cccc(F)c1)N1Cc2[nH]cnc2C[C@H]1c1nc(-c2ccncc2)no1	n
O=C(NC1CCCC1)c1cc(-c2cccc(C(F)(F)F)c2)c2cccn2n1	n
COc1ccc(C2Nc3ccccc3C(=O)N2Cc2cccnc2)cc1COc1c(C)cc(NC(C)=O)cc1C (centres undefined)	n
Cc1coc2c1C(=O)C(=O)c1c-2ccc2c(C)cccc12	u	CHIKV nsP2 cell=n;NSP2 full ctr=u;Furin counter=n;NS23 peptide cs=u;Papain counter=u;nsP2pro conf qHTS=u;HCV NS3 counter=n
SMILES	nsP2pro inh	others
CSc1nc2c(c(=O)[nH]1)C(c1cccc(F)c1F)CC(=O)N2 (centres undefined)	n
Cc1ccc(CNC(=O)c2nc(SCc3ccccc3F)ncc2Cl)cc1	10.7µM	CHIKV nsP2 cell=n;NSP2 full ctr=n;Furin counter=n;NS23 peptide cs=n;Papain counter=n;nsP2pro conf qHTS=n;HCV NS3 counter=n
COc1cccc(-c2nc3cc(SC)ccc3cc2CN(C)Cc2ccno2)c1	n
COc1cc(/C=C/c2cn(-c3ccc(C(=O)O)cc3)nc2/C=C/c2ccc(O)c(OC)c2)ccc1O	n
Cc1cc(C)nc(NC(=S)N2CCN(c3ccc4ccccc4n3)CC2)c1	n
O=C(NCC(=O)N1CCCC1)Nc1ccc2ccccc2c1	u	CHIKV nsP2 cell=n;NSP2 full ctr=u;Furin counter=n;NS23 peptide cs=n;Papain counter=n;nsP2pro conf qHTS=n;HCV NS3 counter=n
CCOC(=O)c1ccc(N2C(=O)c3n[nH]c(-c4ccco4)c3C2c2cccc(F)c2)cc1 (centres undefined)	n
CCC(=O)N1CCCC(c2nc(-c3cccnn3)no2)C1 (centres undefined)	n
CCOC(=O)c1c(NC(=O)CCCOc2ccc(C(C)(C)C)cc2)sc2c1CCCC2	n
N#Cc1ccc(CN2CCCC3(Cc4ccccc4NC3=O)C2)cc1 (centres undefined)	n
O=C(Cc1ccc(Cl)cc1)Nc1cnccc1C(=O)O	n
CC1CCc2c(sc(NC(=O)COc3ccccc3)c2C(=O)Nc2ccccc2Cl)C1 (centres undefined)	n
Cc1ccc(S(=O)(=O)Nc2cnccc2C(=O)Nc2ccc(C#N)cc2)cc1	n
O=S(=O)(Cc1ccccc1)N1CCC(n2cnnc2C2CC2)CC1	n
Cc1cc(C)nc(NC(=S)N2CCN(c3ccc(F)c(F)c3)CC2)c1	n
COC(=O)c1c(NC(=O)CCCOc2ccc(C)cc2)sc2c1CCCC2	n
Cc1oc2c(c1C(=O)N1CCOCC1)CN(Cc1cccnc1)CC2	n
CN(Cc1nc(-c2ccccc2)no1)C(=O)c1cccc(C2CCNC2)c1 (centres undefined)	n
O=C(C1CCCN1Cc1ccc(-c2cncnc2)cc1)N1CCOCC1 (centres undefined)	n
O=C(Nc1ccc(N2CCC(c3ccccc3)C2)c(C(=O)O)c1)c1ccc(Cl)cc1 (centres undefined)	3.5µM	CHIKV nsP2 cell=n;NSP2 full ctr=3.7µM;Furin counter=u;NS23 peptide cs=12µM;Papain counter=n;nsP2pro conf qHTS=7.1µM;HCV NS3 counter=3.7µM
